Source: ChEMBL document CHEMBL3433997, “St. Jude Leishmania screening dataset” (2016)

Biological target: Solute carrier family 2, facilitated glucose transporter member 1 (Homo sapiens) (UniProt P11166)
Assay: ST_JUDE_LEISH: Cytotoxicity at 2uM final concentration against transgenic Leishmania Mexicana promastigotes LmGLUT1 that are glucose transport deficient and complemented with the human glucose transporter GLUT1. Activity is measured by DNA content using SYBR green in vitro
Assay type: functional

Sequence of Solute carrier family 2, facilitated glucose transporter member 1 (Homo sapiens) (P11166 whole entry): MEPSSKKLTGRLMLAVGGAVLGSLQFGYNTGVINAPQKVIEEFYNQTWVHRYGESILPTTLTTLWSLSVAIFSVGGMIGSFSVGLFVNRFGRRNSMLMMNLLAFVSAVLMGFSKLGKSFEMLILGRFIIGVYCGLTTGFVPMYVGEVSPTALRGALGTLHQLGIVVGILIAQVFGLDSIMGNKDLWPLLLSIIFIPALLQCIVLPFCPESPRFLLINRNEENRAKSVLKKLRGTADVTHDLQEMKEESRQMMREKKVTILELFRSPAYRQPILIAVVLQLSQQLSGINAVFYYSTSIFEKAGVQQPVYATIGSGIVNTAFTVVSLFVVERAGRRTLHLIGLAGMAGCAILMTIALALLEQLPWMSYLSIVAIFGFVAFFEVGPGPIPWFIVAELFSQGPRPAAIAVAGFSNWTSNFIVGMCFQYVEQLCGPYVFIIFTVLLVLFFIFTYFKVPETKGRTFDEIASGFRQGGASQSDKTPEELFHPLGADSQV

| SMILES | inhibition |
| --- | --- |
| CCC[C@@H](C(=O)NCCc1cccc(OC)c1)N1C(=O)c2c(ccc(OC)c2OC)C1C(=O)Nc1c(C)cccc1C (stereo not given in full) | 0.5% |
| COc1ccc2[nH]ccc(=NN=Cc3ccc(F)cc3)c2c1 | 2.33% |
| CCOc1ccc2c(=NN=Cc3cccc(OC)c3)cc(C)[nH]c2c1 | -0.74% |
| COc1ccc2nccc([C@@H](O)CN3CCC(NC(=O)c4ccc(OC)c(N)c4)CC3)c2c1 | 14.9% |
| CCCCC(N)COc1cccc2c(-c3ccncc3)c(-c3cccc(NC(=O)Nc4ccccc4)c3)nn12 (stereo not given) | 3.39% |
| COc1ccc(NC(=O)CCNc2cc(C)nc(NCc3ccccc3C)n2)cc1 | 5.23% |
| C/C=C/COc1ccc2ccccc2c1CNCCCCCCCCNCc1c(OC/C=C/C)ccc2ccccc12 | 16.7% |
| COc1ccc(Nc2nc(C)cc(NCc3ccc(-c4c(C)noc4C)cc3)n2)cc1 | 17.4% |
| O=C(Nc1cccc(CN2CCCN(Cc3ccccc3)CC2)c1)c1ccc(-c2ccccc2)cc1 | 3% |
| O=C(Nc1cc(Cl)cc(Cl)c1)Nc1ccnc2ccccc12 | 2.68% |
| O=C(Nc1cccc(-c2nn3ccccc3c2-c2ccnc(Nc3cccc(F)c3)n2)c1)c1c(F)ccc(F)c1Cl | 9.38% |
| CCNc1cc(CC)nc(Nc2ccc(C)cc2)n1 | 33.4% |
| CCCCNc1nccc2ccc(-c3ccncc3)cc12 | 3.45% |
| COc1ccccc1CCNc1ncnc2c1[nH]c1ccc(F)cc12 | 4.25% |
| COc1ccc(CN2CCC2=O)c(OC)c1 | 4.12% |
| COc1ccc(-c2cccc(NC(=O)c3cccc(Cl)c3)c2)cc1CN1CCCC1 | 7.71% |
| Cc1ccc(Oc2ncccc2C(=O)Nc2cccc3cccnc23)c(C)c1 | -2.47% |
| COc1ccc(-c2cn3c(C(=O)Nc4ccccc4Cl)c(-c4ccccc4)c4c3n2CCCC4)cc1 | 0.33% |
| CC(=O)Nc1ccc(OCCN(Cc2ccccc2C(F)(F)F)c2ccc(C#N)c(C(F)(F)F)c2)cc1 | 18.7% |
| O=[N+]([O-])c1cccc(NC(=S)N2CCCN(Cc3ccc(C(F)(F)F)cc3)CC2)c1 | 2.92% |

| SMILES | inhibition |
| --- | --- |
| c1ccc2c(NCCCCCCCNc3ccnc4ccccc34)ccnc2c1 | 13.5% |
| COc1ccc(C2CCN(CCCCNC(=O)c3ccc(NC(=O)c4ccc(Cl)cc4)cc3)CC2)c(OC)c1 | 6.64% |
| CC(C)NC(=N)NN=Cc1ccc(Cl)c(Cl)c1 | 5.7% |
| CC1CN(c2ccnc3ccc(Sc4ccc(Oc5ccccc5)cc4)cc23)CC(C)N1 (stereo not given) | 0.07% |
| Cc1ccc2[nH]c3c(NCCCN4CCOCC4)ncnc3c2c1 | 7.43% |
| O=C(Cc1ccccc1)NC(c1ccco1)c1cc(Cl)c2cccnc2c1O (stereo not given) | -0.34% |
| O=C(CC1NC(=O)c2ccccc21)Nc1ccc(-c2ccc(-c3nc4cc(C(F)(F)F)ccc4[nH]3)cc2)cc1 (stereo not given) | 4.68% |
| O=C(Nc1ccc(N2CCCCC2)c(Cl)c1)c1ccco1 | 0.11% |
| COc1cc(-c2cc(-c3ccc(S(C)(=O)=O)cc3)cnc2N)ccc1O | 6.13% |
| CCOc1ccc2c(c1)N(C(=O)C=Cc1ccccc1)C(C)(C)c1ssc(=S)c1-2 | 0.5% |
| Fc1ccc2[nH]c(-c3cccc(-c4ccc(CNCCN5CCNCC5)cc4)c3)nc2c1 | -0.21% |
| CCN(CC)CCOc1ccc(N(Cc2ccc(C(C)(C)C)cc2)C(=O)c2ccc(Cc3ccccc3)cc2)cc1OC | 17.8% |
| COc1cc(C(=O)N2CCOC(CCN3CCC(c4ccc(Cl)cc4)CC3)(c3ccc(Cl)c(Cl)c3)C2)cc(OC)c1OC (stereo not given) | 12.4% |
| Fc1ccccc1COc1ccc(Nc2ncnc3ccc(-c4nnc(C(F)(F)F)o4)cc23)cc1Cl | 6.41% |
| COc1cc2c(cc1N(C(C)C)S(=O)(=O)c1sc3ccc(Cl)cc3c1C)CCNCC2 | 43.3% |
| O=C(Nc1nccs1)c1cn(-c2ccccc2)nc1-c1ccc(Cl)s1 | 3.1% |
| Cc1ccc(CNC(=O)[C@H](CCCN)Nc2cc(C)nc(NCC3CCCCC3)n2)cc1 | 1.46% |
| Cc1cccc2nc(-c3ccc(-c4ccc(CNCCc5ccncc5)cc4)cc3)[nH]c12 | 13.2% |
| c1ccc(Oc2ccc(Nc3ccnc4ccc(-c5ccccn5)cc34)cc2)cc1 | 2.62% |
| O=C(NCc1cccc(F)c1)Nc1ccc(-c2ccc(-c3nc4cc(C(F)(F)F)ccc4[nH]3)cc2)cc1 | 0.8% |
